Test results from PubChem BioAssay AID624483 (NMMLSC, 2012).
Values joined by “and” are separate entries in the source; they are usually repeats but may differ in a detail not shown here. Equal values may be shown once. About 11,000 (3.1%) of roughly 360,000 compounds were called active. Not shown: some 2% with an inconclusive outcome. This is one part of a sample in which actives are shown more often than they occur. Cut-off read from the data, not from the text of the source: active = fluorescence intensity above about 16000; inconclusive = no clear call, values can overlap the other calls; inactive = below that. A structure can be active in one record and inactive in another.

Experiment: compound fluorescence in toxin protease inhibitor counterscreen, primary screen, artefact control for toxin protease inhibitor project, biochemical, multiplex microsphere, HTS (AID 624483)
Conditions: compound autofluorescence counterscreen, microsphere flow cytometry; stronger effect = higher value

| Structure (SMILES) | fluorescence intensity |
| --- | --- |
| CN(CC1CCCN(CCc2cccc(C(F)(F)F)c2)C1)C(=O)c1ccc2nc[nH]c2c1 (centres undefined) | 5960 (inactive) |
| Cc1ccc(C(=O)N(CN2CCCC2=O)c2ccc(F)cc2)cc1 | 24000 (active) |
| O=c1c2ccccc2[nH]c(=S)n1-c1cccc(Cl)c1 | 4010 (inactive) |
| N#C/C(=C\c1cccnc1)C(=O)Nc1ccc(SC(F)F)cc1 | 3830 (inactive) |
| COc1ccc(S(=O)(=O)N(C)CC(=O)Nc2ccc3c(c2)OCCO3)cc1OC | 3400 (inactive) |
| O=C(Nc1ccccc1-c1ccccc1)c1cccs1 | 4880 (inactive) |
| O=C(CN1CCN(S(=O)(=O)c2ccc(Cl)s2)CC1)N1CCCCC1 | 2870 (inactive) |
| CSc1ccc(CN2CCC2(C)C(=O)NCc2ccccc2Br)cc1 (centres undefined) | 3880 (inactive) |
| COc1ccc(-c2cc3c(c4c2ccn4C)C2CCC3C2)cn1 (centres undefined) | 2710 (inactive) |
| OCCNCCCCOc1ccccc1F | 23000 (active) |
| COc1ccc(S(=O)(=O)N(C)C)cc1NC(=O)CSc1ncccn1 | 2020 (inactive) |
| N#C/C(=C\c1ccc(N2CCOCC2)o1)C(=O)N1CCOCC1 | 3190 (inactive) |
| CC(C(=O)O)n1cnc2sc3c(c2c1=O)CCCC3 (centres undefined) | 4940 (inactive) |
| S=c1[nH]nc2c3c4c(sc3ncn12)CCCC4 | 2950 (inactive) |
| CC(=O)c1cccc(-c2cnc3c(NC=O)cc(-c4ccc(N5CCN(C)CC5)cc4)cn23)c1 | 3240 (inactive) |
| CCOP(=O)(OCC)C(Cc1ccccc1)N=C(c1ccccc1)c1ccccc1 (centres undefined) | 5750 (inactive) |
| Clc1ccc(Cl)c(Oc2ccc(Oc3nc(Cl)ccc3Cl)cc2)n1 | 16400 (active) |
| CC(=O)c1c(N2CCOCC2)nc(=S)n(Cc2ccccc2)c1C | 2990 (inactive) |
| CC(=O)OC[C@@H]1CN(Cc2ccccc2)C[C@H](n2cnc3c(NCc4ccco4)ncnc32)O1 | 3590 (inactive) |
| COc1nc(Oc2ccc(=O)n(C)n2)nc(N(C)C)n1 | 2790 (inactive) |
| Cc1ccccc1Nc1nc(N)nc(CSc2ccccc2)n1 | 2510 (inactive) |
| O=S(=O)(NC1CCCCC1N1CCC(O)CC1)c1ccc(Cl)cc1 (centres undefined) | 38100 (active) |
| COc1ccccc1Nc1ncc(C(C)=O)c(C)n1 | 2840 (inactive) |
| CC1(Cc2cccc(C#N)c2)C(=O)Nc2ccc(-c3cccc(C(F)(F)F)c3)cc21 (centres undefined) | 2910 (inactive) |

| Structure (SMILES) | fluorescence intensity |
| --- | --- |
| NC(=O)C1CCN(CC(O)CSc2ccc(F)cc2)CC1 (centres undefined) | 3520 (inactive) |
| COc1ccc(C(=O)CSc2nnc(COc3ccccc3)n2Cc2ccco2)cc1 | 23900 (active) |
| CCCNC(=O)C1(C)CCCN(Cc2c(C)nn(-c3ccccc3)c2C)C1 (centres undefined) | 3870 (inactive) |
| CCC1=C(C(=O)OC)C(c2cc(OC)ccc2OC)C(C#N)=C(N)O1 (centres undefined) | 21500 (active) |
| COc1cc(NC(=O)c2ccc(CNc3c(N4CCCC4)c(=O)c3=O)cc2)cc(OC)c1OC | 4980 (inactive) |
| CCC(C)(C)NC(=O)CN(Cc1cccs1)C(=O)CNS(=O)(=O)c1ccc(F)cc1 | 4360 (inactive) |
| O=C(Nc1cc(=O)[nH]c2ncnn12)c1ccccc1Cl | 16500 (active) |
| Cc1ccc(OCCCC(=O)Nc2ccc(N3CCOCC3)cc2)cc1 | 2550 (inactive) |
| Cc1ccc(C(=O)C[n+]2cc(-c3ccccc3)n3c2CCCCC3)cc1 | 25100 (active) and 2670 (inactive) |
| COc1ccccc1N1CCN(S(=O)(=O)c2ccc3c(c2)NC(=O)CS3)CC1 | 5880 (inactive) |
| CCCCN(C1CCS(=O)(=O)C1)S(=O)(=O)c1ccc(C(C)C)cc1 (centres undefined) | 5460 (inactive) |
| CC(C)Cn1cnc2c1c(=O)n(CC(=O)NN)c(=O)n2Cc1ccccc1 | 4610 (inactive) |
| O=C(COc1ccc(Br)cc1)OCC(=O)c1ccc[nH]1 | 3140 (inactive) |
| COc1cc(C(=O)NCc2ccc3c(c2)cc(C)n3C)cc(OC)c1OC | 3720 (inactive) |
| COc1ccc(OCCCC(=O)Oc2ccc(OC)cc2)cc1 | 21300 (active) |
| CCn1c(CSc2ncccn2)nnc1SCC(=O)N1c2ccccc2CC1C (centres undefined) | 23500 (active) |
| C/C(=N\O)C1(C)N(O)C(C)(C)C(c2ccc(Br)cc2)=[N+]1[O-] (centres undefined) | 25600 (active) |
| CC(=O)Nc1cc(C(=O)O)ccc1S(=O)(=O)c1ccc(Cl)cc1 | 22400 (active) |
| CCCCOC(=O)Nc1nnc(CC(=O)NCc2ccccc2)s1 | 3980 (inactive) |
| CCOc1ccccc1N=C1NC(=O)CS1 | 23300 (active) |
| CCOc1ccc(N=Cc2c(O)n(-c3cccc(C)n3)c(=O)c3ccccc23)cc1 | 20300 (active) |
| C=CCc1cccc2cc(C(=O)Nc3ccc(NC(C)=O)cc3)c(=O)oc12 | 4060 (inactive) |
| O=C(CSc1nnc(-c2ccccn2)n1-c1ccccc1)Nc1ccc2c(c1)OCO2 | 2680 (inactive) |
| C[C@H]1COc2cc(N3CCSCC3)ccc2S(=O)(=O)N1 | 5560 (inactive) |

| Structure (SMILES) | fluorescence intensity |
| --- | --- |
| COc1cc(NC(=O)c2cc(-c3ccc(F)cc3OC(C)C)n[nH]2)cc(OC)c1OC | 3570 (inactive) |
| CCS(=O)(=O)Nc1ccc(C2=NN(S(=O)(=O)c3ccc(F)cc3)C(c3ccco3)C2)cc1 (centres undefined) | 17100 (active) |
| CCOC(=O)c1cnc(SCC(=O)NCc2ccco2)nc1N | 9800 (inactive) |
| CCOC(=O)C1(S(=O)(=O)c2ccc(Cl)cc2)CCN(Cc2ccccc2)CC1 | 22200 (active) |
| Cc1ccc(S(=O)(=O)N(CC(O)CN2CCCCC2)c2cccc([N+](=O)[O-])c2)cc1 (centres undefined) | 3000 (inactive) |
| O=S1(=O)CC(N2CCN(CCO)CC2)CN1Cc1cn(Cc2cccc(Cl)c2)nn1 (centres undefined) | 5760 (inactive) |
| CCOC(=O)C1=CC[C@@H](c2ccccc2)N(S(=O)(=O)c2ccc(C)cc2)[C@H]1c1ccc(CC)cc1 | 5350 (inactive) |
| CC(OC(=O)CNC(=O)c1ccco1)C(=O)Nc1ccc(Cl)cn1 (centres undefined) | 4920 (inactive) |
| CC1(Cc2ccccc2C#N)C(=O)Nc2ccc(-c3ccc4[nH]ccc4c3)cc21 (centres undefined) | 3220 (inactive) |
| Clc1ccc(-c2cccc3nccn23)cc1 | 3770 (inactive) |
| Cc1cc(NC(=O)CSCC(=O)NC(C)c2ccccc2)no1 (centres undefined) | 5020 (inactive) |
| Cc1ccc(CN(Cc2cccnc2)C(=S)Nc2cc(Cl)ccc2C)cc1 | 4690 (inactive) |
| Cc1ccc(NC(=O)CSc2nc(CSc3ccc(C)cc3)cc(=O)[nH]2)cc1 | 4220 (inactive) |
| COc1ccc(NC(=O)C(Br)C(C)C)cc1 (centres undefined) | 3200 (inactive) |
| CCOC(=O)C1=C(c2ccccc2)NC(=O)NC1c1cc(OCC)c(O)c([N+](=O)[O-])c1 (centres undefined) | 3560 (inactive) |
| Cc1ccc2nc(-c3ccc(NC(=O)c4cccnc4)cc3)oc2c1 | 4480 (inactive) |
| Nn1c(Cc2cccc3ccccc23)nnc1SCC(=O)N1CC(=O)Nc2ccccc21 | 3230 (inactive) |
| O=C1c2ccccc2-c2ncnc3c(N4CCOCC4)cc(N4CCOCC4)c1c23 | 4380 (inactive) |
| COc1ccc(-n2nnnc2SCc2nc(N)nc(N3CCOCC3)n2)cc1 | 2520 (inactive) |
| COc1ccc(-c2[nH]nc3c2C(c2ccncc2)C(C#N)=C(N)O3)cc1 (centres undefined) | 3830 (inactive) |
| Cc1ccc(SCC(=O)NC(=O)NCc2ccco2)c(C)c1 | 19200 (active) |
| Cc1ccc(S(=O)(=O)N2CCCC(C(=O)N3CCN(C)CC3)C2)cc1 (centres undefined) | 5490 (inactive) |
| CC1CCc2c(nc3ncnn3c2Nc2ccc(OC(F)(F)F)cc2)C1 (centres undefined) | 5260 (inactive) |
| c1ccc(COc2nsnc2N2CCOCC2)cc1 | 4190 (inactive) |

| Structure (SMILES) | fluorescence intensity |
| --- | --- |
| c1ccc2c(CSCc3nc4ccccc4[nH]3)cccc2c1 | 21700 (active) |
| Cc1ccc(CNC(=O)c2cc(-c3ccccc3C)n(CC3CC(c4cccc([N+](=O)[O-])c4)=NO3)n2)cc1 (centres undefined) | 4220 (inactive) |
| CC/S(CC1CC1(Cl)Cl)=N\S(=O)(=O)c1ccc(C)cc1 (centres undefined) | 19500 (active) |
| CC1(C)OC(=O)C2=C(C[C@@H](C3CC3)O[C@H]2CCc2cccc(Cl)c2)O1 | 6150 (inactive) |
| C=C1C(=O)OC2C1CCC(C)=CCCC1(C)OC21 (centres undefined) | 6040 (inactive) |
| CC1(Oc2cccc(F)c2)CCN(Cc2ccccc2OC(F)F)C1 (centres undefined) | 4130 (inactive) |
| CC(C)c1cccc(-c2csc(C(O)c3ccccc3)n2)c1 (centres undefined) | 3800 (inactive) |
| O=C(NCC(F)(F)F)Nc1nnc(C(F)(F)F)s1 | 2520 (inactive) |
| O=c1c2ccccc2nc(N/N=C/c2ccccc2)n1O | 24900 (active) |
| Cc1ccc(Sc2ccc(NC(=O)c3ccc(F)cc3)cc2C#N)cc1 | 4940 (inactive) |
| COc1ccc(NC(C)=O)cc1NC(=O)CN1CCN(C2c3ccccc3-c3ccccc32)CC1 | 4260 (inactive) |
| O=C(Nc1ccc(N2CCOCC2)cc1)c1cccc2c(-c3ccc(F)c(F)c3)coc12 | 3990 (inactive) |
| CC1CCN(C(=O)c2cc3nc(C4CC4)cc(C(F)(F)F)n3n2)CC1 | 3040 (inactive) |
| COC(=O)c1ccc(NC(=O)c2cc3c(CO)cnc(C)c3oc2=Nc2cccc(C(N)=O)c2)cc1 | 2910 (inactive) |
| COc1ccc(OC)c(C(=O)c2ccc(C(=O)N3CCN(Cc4csc(C)n4)CC3)cc2)c1 | 4240 (inactive) |
| CCOC(=O)C1CCCN(C(=O)c2cc(-c3cccs3)oc2C)CC1 (centres undefined) | 2870 (inactive) |
| CC(C)(C)C(=O)c1c(N)[nH]c(C(=O)c2ccccc2)c1-c1ccc(F)cc1 | 4830 (inactive) |
| O=C(Oc1ccc(-c2nc(-c3ccccn3)no2)cc1)c1ccccc1 | 3190 (inactive) |
| COC(=O)c1ccc(Oc2nc(NC(C)C)nc(SC)n2)cc1 | 2470 (inactive) |
| CC(=O)Nc1cccc(-c2cc(NC(C)=O)c3ncc(-c4ccccc4)n3c2)c1 | 3750 (inactive) |
| O=C(O)CCn1c(Cc2ccccc2)nc2ccccc21 | 4070 (inactive) |
| CCOC(=O)C1C(c2ccc(OC)c(OC)c2)c2c([nH][nH]c2=O)CC1(C)O (centres undefined) | 4630 (inactive) |
